# Measurements reported in PubChem BioAssay AID485314 (National Center for Advancing Translational Sciences (NCATS), 2010).
# Screen size: about 340,000 compounds; about 4,500 (1.3%) were called active. Roughly 5% stayed inconclusive and do not appear here. Calls follow the shape of the dose curve; as a rule, active = well fitted inhibition curve with a large enough effect; inconclusive = small, poorly fitted or top-dose-only effect, or another doubt; inactive = no such curve, though single readings can be large or run the other way. Shown is part of a subset that was picked to be rich in actives. Where a call stands in place of a potency, no number is given.
# Target: DNA polymerase beta (Homo sapiens) (UniProt P06746)
# Assay: qHTS Assay for Inhibitors of DNA Polymerase Beta
# Conditions: Pol beta primer extension/strand displacement, fluorescence kinetic; series mostly up to 114 µM
# Description: The base excision repair system in human cells is a target for therapeutic modulation of the response to irradiation treatment and DNA-damaging drugs. A key enzyme in this system is the bi-functional DNA polymerase known as DNA polymerase Beta (Pol Beta). The following is a homogeneous kinetic assay to study the primer extension and strand-displacement reaction catalyzed by pol beta.
# A stepwise description of the 1536-well assay is shown in next Table. Three microliters of reagents (buffer in column 3 and 4 as negative control and 10 nM Pol beta in columns 1, 2, and 5-48) was dispensed into 1,536-well black solid-bottomed plate. Compounds (23 nL) were transferred via Kalypsys pin tool equipped with 1536-pin array (10 nL slotted pins, V&P Scientific, San Diego, CA). The plates were incubated for 15 min at room temperature, and 1 uL substrate (50 nM final concentration) were added to start the reaction and immediately read at 0 min read on Viewlux reader. The plate were further incubated for 10 min at room temperature, and then read on Viewlux again. Throughout the screen, reagent bottle and all liquid lines were chilled and made light-tight to minimize reagent degradation. All screening operations were performed on a fully integrated robotic system (Kalypsys, San Diego, CA) containing one RX-130 and two RX-90 anthropomorphic robotic arms (Staubli, Duncan, SC). Library plates were screened starting from the lowest and proceeding to the highest concentration, and a double-dipping step of the highest concentration was required to access higher concentrations of compounds. Vehicle-only plates, with DMSO being pin-transferred to the entire column 5-48 compound area, were inserted uniformly at the beginning and the end of each library in order to monitor for and record any shifts in the background, which can be affected by reagent dispensers or loss in enzyme activity overtime. Screening data were corrected, normalized, and concentration-effect relationships were derived by using publicly-available curve fitting algorithms developed in-house (http://ncgc.nih.gov/pub/openhts). A four parameter Hill equation was fitted to the concentration-response data by minimizing the residual error between the modeled and observed responses.
# Potency is read from the fitted curve at half-maximal effect.
row,Structure (SMILES),Potency
1,O=C(COC(=O)c1cc(S(=O)(=O)N2CCCCC2)ccc1Cl)NCc1ccco1,inactive
2,CCc1ccc(NC(=O)Cn2nnc(C(=O)NCc3ccc(OC)cc3)c2N)cc1,inactive
3,CCc1nnc(SCC(=O)Nc2cc(OC)ccc2OC)nc1CC,inactive
4,CC(C)(C)C1C/C(=C/c2ccco2)C(=O)/C(=C/c2ccco2)C1 (centres undefined),10 µM (active)
5,Cn1c2ccccc2c(=O)c2c(=O)n(Cc3ccco3)c(COc3ccccc3)nc21,inactive
6,COc1ccc(N2CCN(C(=O)COc3ccc4c(C)cc(=O)oc4c3)CC2)cc1,inactive
7,Cc1cc(C)c2nc3nc(C)cc(C)c3c(N)c2c1,39.8 µM (active)
8,Cc1ccc(/C=C(\C#N)C(=O)Nc2cc(C)ccc2C)cc1,inactive
9,COc1ccc2[nH]c(C(=O)Nc3ccccc3Cl)cc2c1,inactive
10,COc1ccc(N2CCN(c3nc(-c4ccccc4F)nc4ccccc34)CC2)cc1,inactive
11,CCOc1ccc2[nH]c(=O)c(CN(CCCO)S(=O)(=O)c3ccc(F)cc3)cc2c1,inactive
12,Cc1csc2nc(COC(=O)c3ccccc3NC(=O)c3ccccc3Cl)cc(=O)n12,inactive
13,CC(=C/c1ccccc1)/C=N/NC(=O)c1cc(C)oc1C,inactive
14,CCc1nc2c(cnn2-c2ccc(C)cc2)c(=O)n1-c1ccc(C)cc1,inactive
15,Cc1ccc(/C=C(\C#N)C(=O)Nc2cccc3ncccc23)o1,3.16 µM (active)
16,Cc1nc2ccc(C(=O)N/N=C/c3ccc(O)cc3)cc2[nH]1,17.8 µM (active)
17,Cn1nc(-c2ccccc2)c(-c2ccccc2)c(C(=O)Nc2ccc(S(N)(=O)=O)cc2)c1=O,inactive
18,O=C(O)C(c1ccccc1)N1C(=O)/C(=C\c2ccc(-c3cccc(Cl)c3)o2)SC1=S (centres undefined),50.1 µM (active)
19,CCN(CCCNC(=O)c1cc(Nc2ccc(OC)cc2)nc2ccccc12)c1cccc(C)c1,inactive
20,CCOc1ccc(C(=O)/C=C/c2cn(CC(O)CN3CCCCCC3)c3ccccc23)cc1 (centres undefined),inactive
21,CCOc1ccc2[nH]c(C(=O)N/N=C/c3cccc(OC)c3OC)cc2c1,inactive
22,O=C(COC(=O)[C@H](Cc1ccccc1)NC(=O)c1cccs1)Nc1cc(F)ccc1F,79.4 µM (active)
23,Cc1ccc(CCNC(=O)c2nnc(Cc3cccc(F)c3)o2)cc1,inactive
24,Cc1ccc(NC(=O)c2ccc(CN3CC(=O)N4CCCCC4C3=O)cc2)c(Cl)c1 (centres undefined),inactive
25,N#Cc1c(-c2ccccc2)cc(-c2ccccc2)nc1SCC(=O)O,inactive

row,Structure (SMILES),Potency
1,COCCCNc1nc2c(-c3cccc(C)c3)nnn2c2ccc(Cl)cc12,35.5 µM (active)
2,Cc1cccc(N2CCN(S(=O)(=O)c3ccc(-c4cc(C)no4)s3)CC2C)c1 (centres undefined),inactive
3,CCOc1ccc(NC(=O)c2ncoc2-c2ccco2)cc1,inactive
4,CCOC(=O)c1c(C)oc2nc(C)nc(Nc3ccc(CC)cc3)c12,inactive
5,CCCn1c2ccccc2c2cnn(CC(=O)N(CC)c3cc(C)ccc3C)c(=O)c21,inactive
6,COc1ccc(CNC(=O)c2cc3c(-c4ccccc4F)nn(C)c3s2)c(OC)c1,inactive
7,O=C(Nc1nnc(Cc2ccc(Cl)cc2)s1)c1cccnc1,22.4 µM (active)
8,COc1ccc(C(=O)Nc2cc(C)ccc2NC(=O)COc2ccccc2)cc1,inactive
9,C1=C(N2CCOCC2)/C(=C/c2nc3ccccc3[nH]2)CC1,20 µM (active)
10,C/C(=N\Nc1ncc(Cl)cc1Cl)c1cccs1,inactive
11,COc1ccc(-c2noc(CSc3nnc(-c4ccccc4)n3-c3ccc(F)cc3)n2)c(OC)c1,inactive
12,CCCCN(C)S(=O)(=O)c1ccc(C(=O)Nc2sc3c(c2C(N)=O)CC(C)(C)NC3(C)C)cc1,inactive
13,Cc1cccc2c1-c1sc(C(=O)Nc3ccc(F)cc3F)cc1CO2,inactive
14,COc1ccc(OC)c2sc(N3CCN(C(=O)C4COc5ccccc5O4)CC3)nc12 (centres undefined),inactive
15,Cc1nnc(C)n1-c1ccc(C(=O)Nc2cccc(Br)c2)cc1,inactive
16,COCCNC(=O)Nc1ccc2nc(-c3ccco3)c(-c3ccco3)nc2c1,2.24 µM (active)
17,COc1cccc(OCc2nnc3n2N=C(c2ccccc2)C(CC(=O)O)S3)c1 (centres undefined),inactive
18,COc1ccc(N2CCN(Cc3nc4c(c(=O)[nH]c(=O)n4C)n3Cc3ccc(Cl)cc3)CC2)cc1,inactive
19,CCOc1ccccc1CNC(=O)Nc1cn(CC(C)C)c(=O)c2ccccc12,inactive
20,CCc1ccccc1NS(=O)(=O)c1ccc2nc(-c3ccccc3)[nH]c2c1,inactive
21,COc1ccc(N2CCN(C(=O)C3CCN(S(=O)(=O)c4ccc(C)cc4)CC3)CC2)cc1,inactive
22,O=C1Cc2cc(S(=O)(=O)Nc3ccc(OC(F)(F)F)cc3)cc3c2N1CCC3,inactive
23,CCOC(=O)C1=C(CC)Nc2ccccc2N=C1N,inactive
24,Cc1cc(C(=O)OCC(=O)N2c3ccccc3NC(=O)C2(C)C)c(C)n1-c1ccccc1,inactive
